Several values for one entry are separate records, joined by “and”; a condition that tells them apart may be missing. Identical values can stand only once. Inconclusive results are not listed. The source holds several records for some structures; these can differ, active in one and inactive in another. Activity calls are given as the source filed them. Unless noted, calls come from the whole dose curve; as a rule, active = well fitted curve in the direction sought with a large enough effect in the repeat runs; inconclusive = weak or mixed curves; inactive = no such curve, though single readings can be large; an effect the other way counts as inactive or inconclusive.

The source of these data is PubChem BioAssay (Tox21).

For assay [1], the target named is Luciferin 4-monooxygenase (Photinus pyralis) (UniProt P08659). In words: qHTS assay to identify small molecule inhibitors of firefly luciferase (AID 1224835). Note: series mostly up to about 120 µM; nearly all actives have a fitted effect of over 25% in size. In outline:
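Quantitative HTS format; KM concentrations of both substrates. Purified P. pyralis FLuc activity quantified from luminescence images.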

Assay [2] is described as follows: qHTS assay to identify small molecule agonists of the constitutive androstane receptor (CAR) signaling pathway - cell viability counter screen (AID 1224836). For viability change, negative = cytotoxic: series mostly up to about 92 µM. Note: nearly all actives have a fitted effect of over 45% in size. Note: potency is the fitted concentration of half-maximal effect. An outline of the steps: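 HepG2-CYP2B6-hCAR, 2500 cells/well, 4 h pre-incubation; cpd 15 conc + PK11195 0.75 uM final; 23 h, 37 C/5% CO2; CellTiter-Fluor, fluorescence.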
Background: In qHTS, concentration-response curves come from the screen itself.

Assay [3] can be described thus: qHTS assay to identify small molecule antagonists of the constitutive androstane receptor (CAR) signaling pathway - cell viability counter screen (AID 1224837). For activity change, negative = cytotoxicity: series mostly up to about 92 µM. Note: nearly all actives have a fitted effect of over 45% in size. Note: potency is the fitted concentration of half-maximal effect. An outline of the steps: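 HepG2-CYP2B6-hCAR cells, 2500/well, 4 hr pre-incubation; compound titration, 15 conc.; CITCO 50 nM final; 23 hr, 37 C/5% CO2; CellTiter-Fluor, fluorescence intensity.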
In assay [4] the target is Nuclear receptor subfamily 1 group I member 3 (Homo sapiens) (UniProt Q14994). Description: qHTS assay to identify small molecule agonists of the constitutive androstane receptor (CAR) signaling pathway (AID 1224839).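 For activation: HepG2 cells stably carrying human CAR and a CYP2B6 luciferase reporter; series mostly up to about 92 µM.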 Note: nearly all actives have a fitted effect of over 15% in size. Note: potency is the fitted concentration of half-maximal effect. An outline of the steps: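 HepG2-CYP2B6-hCAR cells, 2500/well, 4 h pre-incubation; compounds 15 conc.; PK11195 0.75 uM final; 24 h, 37 C/5% CO2; ONE-Glo luciferase read.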

A short description of assay [5]: qHTS assay to identify small molecule antagonists of the estrogen related receptor signaling pathway with the pleiotropic PPARgamma coactivator (PGC) from Tox21 10K library - cell viability counter screen (AID 1224840; active = well fitted cell-killing curve with a large enough effect in the repeat runs, not every such curve was filed as active; note: nearly all actives have a fitted effect of over 40% in size; note: potency is the fitted concentration of half-maximal effect). In outline: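 PGC/ERR cells, 2,000/well; 6 h pre-incubation 37 C/5% CO2; cpd in DMSO via pin tool; 17.5 h 37 C; CellTiter-Fluor, 30 min; fluorescence.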

Assay [6] can be described thus: qHTS assay to identify small molecule antagonists of the estrogen related receptor signaling pathway with the pleiotropic PPARgamma coactivator (PGC) from Tox21 10K library (AID 1224841; call rule not given here; note: actives are mostly falling curves and most rising ones were filed inactive; nearly all actives have a fitted effect of over 50% in size; note: potency is the fitted concentration of half-maximal effect; for activity, negative = inhibition: series mostly up to about 92 µM). An outline of the steps: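 PGC/ERR cell line, 2,000 cells/well; 6 h pre-incubation 37 C/5% CO2; compounds (DMSO) pinned in; 18 h, 37 C; One-Glo, 30 min RT; luminescence.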
The nature of assay [7]: qHTS assay to identify small molecule agonists of the estrogen related receptor signaling pathway with the pleiotropic PPARgamma coactivator (PGC) from Tox21 10K library (AID 1224842). Note: nearly all actives have a fitted effect of over 15% in size. In outline: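 PGC/ERR reporter cells (NTP line) were seeded 2,000 per well, rested 6 h at 37 C/5% CO2, then pin-dosed with compounds in DMSO for 18 h at 37 C; luciferase read by One-Glo luminescence after 30 min at room temperature.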

A short description of assay [8]: qHTS assay to identify small molecule agonists of the hypoxia (HIF-1) signaling pathway - cell viability counter screen (AID 1224844; calls by dose curve; note: nearly all actives have a fitted effect of over 50% in size; note: potency is the fitted concentration of half-maximal effect). In outline:
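ME-180 HRE-bla cells, 2,000/well, 0.5% dialyzed FBS; 5 hr settle, 17 hr compound at 37C/5% CO2; CCF4-AM reporter read first, then CellTiter-Glo luminescence after 30 min RT.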

Assay [9] has as its target Nuclear receptor subfamily 1 group I member 3 (Homo sapiens) (UniProt Q14994). Description: qHTS assay to identify small molecule antagonists of the constitutive androstane receptor (CAR) signaling pathway (AID 1224838).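 Note: HepG2 cells stably expressing hCAR with CYP2B6 luciferase reporter stimulated by CITCO; nearly all actives have a fitted effect of over 40% in size.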 An outline of the steps: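 HepG2-CYP2B6-hCAR cells; 4 h pre-incubation; cpd (15 conc) + CITCO 50 nM final; 24 h, 37 C/5% CO2; ONE-Glo, luminescence.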

In assay [10] the target is Thyrotropin receptor (Homo sapiens) (UniProt P16473). In words: qHTS assay to identify small molecule agonists of the thyroid stimulating hormone receptor (TSHR) signaling pathway (AID 1224843; calls by dose curve; note: nearly all actives have a fitted effect of over 45% in size; note: potency is the fitted concentration of half-maximal effect). In outline:
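TSHR-expressing HEK293 cells (800 per well) were exposed to compounds for 30 min at room temperature. cAMP was then detected by HTRF competition with cAMP-d2 and anti-cAMP cryptate, read after 1 h at room temperature. Fifteen concentrations, triplicate.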
% is set by controls: 0 for no effect and ±100 for the full control effect.

Sequence of Thyrotropin receptor (Homo sapiens) (P16473 whole entry, looked up): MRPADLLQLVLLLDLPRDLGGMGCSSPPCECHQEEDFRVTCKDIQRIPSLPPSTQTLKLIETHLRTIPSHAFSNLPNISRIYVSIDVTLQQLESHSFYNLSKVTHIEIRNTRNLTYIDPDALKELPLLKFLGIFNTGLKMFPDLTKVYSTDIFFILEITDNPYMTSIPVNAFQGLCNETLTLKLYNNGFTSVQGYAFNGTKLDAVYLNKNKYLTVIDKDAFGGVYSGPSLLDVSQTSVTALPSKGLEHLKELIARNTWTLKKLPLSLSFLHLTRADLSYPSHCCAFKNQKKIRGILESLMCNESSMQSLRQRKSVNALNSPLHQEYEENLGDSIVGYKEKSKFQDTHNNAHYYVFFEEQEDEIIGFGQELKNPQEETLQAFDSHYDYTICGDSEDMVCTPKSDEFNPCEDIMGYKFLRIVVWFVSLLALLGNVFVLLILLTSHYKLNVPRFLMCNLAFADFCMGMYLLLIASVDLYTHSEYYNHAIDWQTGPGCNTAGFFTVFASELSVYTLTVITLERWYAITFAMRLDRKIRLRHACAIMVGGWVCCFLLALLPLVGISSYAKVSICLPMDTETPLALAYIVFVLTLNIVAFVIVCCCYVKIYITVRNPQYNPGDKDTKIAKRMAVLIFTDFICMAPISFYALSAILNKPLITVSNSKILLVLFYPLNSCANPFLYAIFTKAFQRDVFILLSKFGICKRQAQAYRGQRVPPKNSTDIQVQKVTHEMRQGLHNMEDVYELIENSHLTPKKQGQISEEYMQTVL
Sequence of Luciferin 4-monooxygenase (Photinus pyralis) (P08659 whole entry, looked up): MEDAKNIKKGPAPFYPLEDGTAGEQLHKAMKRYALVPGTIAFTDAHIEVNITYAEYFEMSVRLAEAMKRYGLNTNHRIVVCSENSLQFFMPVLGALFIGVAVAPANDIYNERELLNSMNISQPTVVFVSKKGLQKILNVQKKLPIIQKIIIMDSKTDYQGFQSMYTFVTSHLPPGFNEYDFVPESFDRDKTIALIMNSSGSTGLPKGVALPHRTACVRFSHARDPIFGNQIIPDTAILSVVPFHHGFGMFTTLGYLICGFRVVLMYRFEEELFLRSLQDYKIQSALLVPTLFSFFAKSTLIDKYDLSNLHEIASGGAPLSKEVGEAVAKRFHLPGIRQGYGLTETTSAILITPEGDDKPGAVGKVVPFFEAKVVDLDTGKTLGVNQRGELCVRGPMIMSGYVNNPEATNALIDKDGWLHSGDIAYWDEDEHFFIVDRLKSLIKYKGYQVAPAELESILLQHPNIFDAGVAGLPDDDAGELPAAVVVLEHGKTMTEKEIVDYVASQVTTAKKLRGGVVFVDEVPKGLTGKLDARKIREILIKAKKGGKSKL
Sequence of Nuclear receptor subfamily 1 group I member 3 (Homo sapiens) (Q14994 whole entry, looked up): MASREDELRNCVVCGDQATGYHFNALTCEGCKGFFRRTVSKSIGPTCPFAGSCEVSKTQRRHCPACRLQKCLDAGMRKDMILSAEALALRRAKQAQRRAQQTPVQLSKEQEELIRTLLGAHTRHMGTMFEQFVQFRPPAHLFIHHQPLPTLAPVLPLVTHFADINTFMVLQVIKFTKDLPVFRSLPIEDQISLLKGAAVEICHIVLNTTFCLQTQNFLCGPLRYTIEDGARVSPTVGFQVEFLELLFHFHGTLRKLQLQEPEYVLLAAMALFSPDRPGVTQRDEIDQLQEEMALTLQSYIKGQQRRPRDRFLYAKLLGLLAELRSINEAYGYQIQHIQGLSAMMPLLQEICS

As for `C=C(c1ccc(C(=O)O)cc1)c1cc2c(cc1C)C(C)(C)CCC2(C)C`, the Potency result in assay [1], in assay [2], in assay [3] and in [7] was “inactive” each time. The Potency in [4] was 38.6 µM (active) and inactive; in [5], 61.1 µM (active) and inactive; in assay [6] it was 21.7 µM (active); in assay [8] it was 15.5 µM (active) and 16.9 µM (active).
Turning to `CCOC(=O)CN`, the Potency entry in assay [1], in assay [2], in assay [3], in [9], in assay [5] and in assay [10] was “inactive” in each case. In assay [8], the Potency result was “inactive”.
Consider `CC(=O)C=O`, for which the Potency result in assay [1], in [2], in [3], in assay [9], in [5] and in assay [8] was “inactive” each time.
As for `CCCN(CCc1cccs1)[C@H]1CCc2c(O)cccc2C1`, the Potency result in [1], in assay [2], in [3], in assay [9], in assay [5] and in assay [6] was “inactive” in each case. Further, the Potency entry in assay [7] and in assay [8] was “inactive” each time. The Potency in assay [10] was 29.8 µM (active).
`CO[C@H]1C=CO[C@@]2(C)Oc3c(C)c(O)c4c(O)c(cc(O)c4c3C2=O)NC(=O)/C(C)=C\C=C/[C@H](C)[C@H](O)[C@@H](C)[C@@H](O)[C@@H](C)[C@H](OC(C)=O)[C@@H]1C`: the Potency entry in assay [1], in assay [9], in [6] and in [7] was “inactive” each time. The Potency is 61.6 µM (active) in [2], 48.9 µM (active) in [3] and 22 µM (active) in assay [8].
As for `O=CC1CC1`, the Potency result in assay [1], in assay [2], in [3], in [9], in assay [5] and in assay [10] was “inactive” each time. Besides, in assay [8], the Potency result is “inactive”.
Take `S=P(N1CC1)(N1CC1)N1CC1`: the Potency entry in [1], in assay [2], in assay [3], in [4], in assay [5] and in assay [7] was “inactive” each time. In addition, the Potency entry in assay [10] was “inactive”. The Potency in [6] was 5.74 µM (active).
`C/C=C/C=N/NC(=O)c1ccncc1`: the Potency entry in assay [1], in assay [2], in assay [3], in assay [4], in assay [5] and in assay [10] was “inactive” in each case.
On to `C=CC(=O)OCCOCC(CC)(COCCOC(=O)C=C)COCCOC(=O)C=C`, for which the Potency entry in assay [1], in assay [4] and in assay [10] was “inactive” in each case. The Potency in assay [2] was 71.4 µM (active); in [3], 31.9 µM (active); in assay [5] it was 16 µM (active).
`Cn1cnc2ncnc(N)c21`: the Potency result in assay [1], in assay [2], in assay [3], in assay [9], in [5] and in assay [10] was “inactive” in each case. Besides, the Potency result in assay [8] is “inactive”.
Regarding `Cc1c(C(=O)O)cccc1[N+](=O)[O-]`, the Potency result in [1], in assay [2], in assay [3], in [9], in [5] and in [10] was “inactive” in each case. In assay [8], the Potency result was “inactive”.
For the compound `COc1cccc(O)c1`, the Potency entry in assay [1], in assay [2], in [3], in assay [9], in [5] and in assay [8] was “inactive” throughout.
`C=CC/C=C/C/C=C/C/C=C/C`: the Potency result in [1], in assay [2], in assay [3], in [9], in [5] and in [6] was “inactive” each time. The Potency entry in [10] and in [8] was “inactive” throughout.
As for `CCN1CCN(c2cc(-c3ccc(F)cc3)c3c(n2)CCCCCC3)CC1`, the activity change, negative = inhibition in assay [1] is -0.963% [at 23.6 µM] (inactive). The viability change, negative = cytotoxic in assay [2] is 4.47% [at 19 µM] (inactive); in assay [5] it was 18% [at 19 µM] (inactive). Also, the activity change, negative = cytotoxicity is 3.17% [at 19 µM] (inactive) in assay [3] and 0.919% [at 15.8 µM] (inactive) in assay [8]. For the same compound, the activity, negative = inhibition in assay [9] is 16.5% [at 19 µM] (inactive); in assay [6], 3.89% [at 19 µM] (inactive). Further, the activation in [7] is -0.232% [at 19 µM] (inactive); in assay [10], -12.2% [at 19 µM] (inactive).
In the case of `CCCCCCCC/C=C\CCCCCCCC(=O)NCc1ccc(O)c(OC)c1`, the Potency result in assay [1], in assay [2], in assay [3], in [9], in assay [5] and in assay [7] was “inactive” throughout. For the same compound, the Potency entry in assay [8] was “inactive”.
`CCCCCCCOC(=O)c1ccccc1C(=O)OCCCCCCC`: the Potency result in assay [1], in [2], in assay [3], in [9], in assay [5] and in [6] was “inactive” throughout. Also, the Potency entry in assay [7] and in assay [10] was “inactive” each time.
For `OCCCCl`, the Potency result in assay [1], in assay [2], in [3], in assay [9], in [5] and in assay [7] was “inactive” in each case. Further, the Potency entry in assay [10] and in assay [8] was “inactive” each time.
As for `CCCCNc1c(C(=O)OCC)c(C)nc2c1cnn2CC`, the Potency result in assay [1], in assay [2], in [3], in [9], in assay [5] and in assay [10] was “inactive” throughout.
